Assays:
Assay in all cases: DAPPL (digital affinity profiling via proximity ligation, sequencing); 10 mM Tris-HCl pH 7.5, 50 mM NaCl, 1 mM DTT, 4% glycerol, room temperature, 30 min; GST-TFs on glutathione beads, 16-mer random dsDNA library, 0.1% formaldehyde crosslink after washing; high values mean tight binding
FEV = target: T1, FEV (Homo sapiens, UniProt Q99581 1-238); conditions: protein: recombinant; tags: N-terminal GST; dsDNA, one strand shown
T1 sequence: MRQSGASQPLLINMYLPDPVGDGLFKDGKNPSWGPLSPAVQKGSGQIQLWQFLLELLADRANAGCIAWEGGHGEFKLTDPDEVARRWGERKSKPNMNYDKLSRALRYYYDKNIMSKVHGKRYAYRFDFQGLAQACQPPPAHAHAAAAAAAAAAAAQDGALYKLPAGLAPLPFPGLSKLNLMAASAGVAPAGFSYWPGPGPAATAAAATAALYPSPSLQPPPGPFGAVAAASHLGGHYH
Procedure, shortened: (§1)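 In yeast, human transcription factors were expressed with a GST fusion, then pulled down on glutathione beads and given DNA barcodes. Pooled with a tag-only sample, they were exposed to 200 nmole of a 16-mer random double-stranded DNA library (Tris/NaCl/DTT/glycerol buffer, room temperature, 30 min), washed, crosslinked with 0.1% formaldehyde, proximity-ligated using BsaI/T4 ligase for 1 h at 37 °C, PCR-amplified and read on an Illumina NextSeq500. Each hexamer's frequency of reads for a factor, divided by the matching frequency for the tag-only sample, gives the binding signal.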

ETV5 = ETV5 (Homo sapiens, UniProt P41161 1-510); conditions: protein: recombinant; tags: N-terminal GST; dsDNA, one strand shown
Sequence of ETV5 (P41161 whole entry): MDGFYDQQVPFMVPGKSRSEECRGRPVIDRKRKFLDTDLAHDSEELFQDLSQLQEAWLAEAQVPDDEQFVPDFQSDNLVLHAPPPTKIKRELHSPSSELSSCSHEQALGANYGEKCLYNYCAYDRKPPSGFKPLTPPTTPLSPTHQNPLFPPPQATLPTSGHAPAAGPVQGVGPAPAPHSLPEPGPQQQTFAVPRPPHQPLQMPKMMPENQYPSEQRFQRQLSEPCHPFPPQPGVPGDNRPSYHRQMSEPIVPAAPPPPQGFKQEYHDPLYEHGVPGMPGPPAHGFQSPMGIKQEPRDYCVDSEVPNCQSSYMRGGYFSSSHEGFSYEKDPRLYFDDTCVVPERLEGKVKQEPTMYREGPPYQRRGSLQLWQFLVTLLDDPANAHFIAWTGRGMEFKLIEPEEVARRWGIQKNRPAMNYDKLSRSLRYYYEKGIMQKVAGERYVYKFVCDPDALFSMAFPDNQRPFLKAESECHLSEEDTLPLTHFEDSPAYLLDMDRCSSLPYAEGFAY
Procedure, shortened: as §1

HSF1 = HSF1 (Homo sapiens, UniProt Q00613 1-529); conditions: protein: recombinant; tags: N-terminal GST; chain copies: 3; dsDNA, one strand shown
Sequence of HSF1 (Q00613 whole entry): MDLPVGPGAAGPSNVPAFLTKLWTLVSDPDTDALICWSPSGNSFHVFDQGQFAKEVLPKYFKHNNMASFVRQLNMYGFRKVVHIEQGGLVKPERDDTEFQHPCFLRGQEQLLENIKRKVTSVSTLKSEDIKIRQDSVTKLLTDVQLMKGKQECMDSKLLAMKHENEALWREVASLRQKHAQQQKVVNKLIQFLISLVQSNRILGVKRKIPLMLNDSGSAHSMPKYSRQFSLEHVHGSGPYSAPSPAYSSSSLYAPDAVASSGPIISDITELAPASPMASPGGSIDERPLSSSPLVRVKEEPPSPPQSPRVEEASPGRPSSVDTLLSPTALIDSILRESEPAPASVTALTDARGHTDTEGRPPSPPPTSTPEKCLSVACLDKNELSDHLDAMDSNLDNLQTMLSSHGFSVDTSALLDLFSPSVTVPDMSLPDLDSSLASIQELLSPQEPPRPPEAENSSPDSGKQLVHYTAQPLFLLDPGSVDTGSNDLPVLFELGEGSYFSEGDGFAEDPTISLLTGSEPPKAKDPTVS
Procedure, shortened: as §1

SPIC = target: T2, SPIC (Homo sapiens, UniProt Q8N5J4 1-248); conditions: protein: recombinant; tags: N-terminal GST; dsDNA, one strand shown
T2 sequence: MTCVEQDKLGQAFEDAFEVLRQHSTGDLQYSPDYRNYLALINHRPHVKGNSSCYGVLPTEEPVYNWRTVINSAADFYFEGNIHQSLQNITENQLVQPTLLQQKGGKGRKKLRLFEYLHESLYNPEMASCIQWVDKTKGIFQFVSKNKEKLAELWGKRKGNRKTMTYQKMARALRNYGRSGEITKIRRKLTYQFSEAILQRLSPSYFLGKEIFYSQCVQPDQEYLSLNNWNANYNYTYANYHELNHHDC
Procedure, shortened: as §1

ELF4 = ELF4 (Homo sapiens, UniProt Q99607 1-663); conditions: protein: recombinant; tags: N-terminal GST; dsDNA, one strand shown
Sequence of ELF4 (Q99607 whole entry): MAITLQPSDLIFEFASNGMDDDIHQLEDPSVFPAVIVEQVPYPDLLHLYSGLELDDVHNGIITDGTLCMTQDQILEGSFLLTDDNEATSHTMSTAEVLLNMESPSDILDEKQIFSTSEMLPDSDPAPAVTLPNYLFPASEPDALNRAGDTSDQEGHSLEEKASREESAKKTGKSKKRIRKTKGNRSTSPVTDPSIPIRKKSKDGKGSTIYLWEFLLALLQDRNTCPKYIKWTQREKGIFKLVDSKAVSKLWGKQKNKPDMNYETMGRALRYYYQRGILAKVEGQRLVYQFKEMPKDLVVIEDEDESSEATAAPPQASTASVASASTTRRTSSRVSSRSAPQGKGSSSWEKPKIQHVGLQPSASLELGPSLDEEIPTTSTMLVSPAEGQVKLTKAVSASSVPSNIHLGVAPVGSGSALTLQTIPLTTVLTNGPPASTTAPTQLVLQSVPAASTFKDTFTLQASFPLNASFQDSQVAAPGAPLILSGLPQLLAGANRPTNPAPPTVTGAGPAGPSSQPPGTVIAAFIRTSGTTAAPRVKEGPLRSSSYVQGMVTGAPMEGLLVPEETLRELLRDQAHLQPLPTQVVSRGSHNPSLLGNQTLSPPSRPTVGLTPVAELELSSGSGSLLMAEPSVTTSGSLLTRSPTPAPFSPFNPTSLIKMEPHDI
Procedure, shortened: as §1

ELK4 = target: T3, ELK4 (Homo sapiens, UniProt P28324-2 1-405); conditions: protein: recombinant; tags: N-terminal GST; dsDNA, one strand shown
T3 sequence: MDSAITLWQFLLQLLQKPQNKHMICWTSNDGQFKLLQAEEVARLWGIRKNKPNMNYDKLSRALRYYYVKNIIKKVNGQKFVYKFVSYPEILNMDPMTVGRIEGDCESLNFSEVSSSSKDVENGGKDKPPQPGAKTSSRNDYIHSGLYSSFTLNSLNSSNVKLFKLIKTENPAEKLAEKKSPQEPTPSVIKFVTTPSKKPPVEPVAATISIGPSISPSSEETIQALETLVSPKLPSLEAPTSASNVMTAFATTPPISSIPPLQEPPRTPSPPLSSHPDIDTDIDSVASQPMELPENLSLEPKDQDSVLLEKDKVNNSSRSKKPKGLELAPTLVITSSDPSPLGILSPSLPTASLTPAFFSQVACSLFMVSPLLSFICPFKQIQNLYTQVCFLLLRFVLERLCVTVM
Procedure, shortened: as §1

ETV2 = target: T4, ETV2 (Homo sapiens, UniProt O00321 1-342); conditions: protein: recombinant; tags: N-terminal GST; dsDNA, one strand shown
T4 sequence: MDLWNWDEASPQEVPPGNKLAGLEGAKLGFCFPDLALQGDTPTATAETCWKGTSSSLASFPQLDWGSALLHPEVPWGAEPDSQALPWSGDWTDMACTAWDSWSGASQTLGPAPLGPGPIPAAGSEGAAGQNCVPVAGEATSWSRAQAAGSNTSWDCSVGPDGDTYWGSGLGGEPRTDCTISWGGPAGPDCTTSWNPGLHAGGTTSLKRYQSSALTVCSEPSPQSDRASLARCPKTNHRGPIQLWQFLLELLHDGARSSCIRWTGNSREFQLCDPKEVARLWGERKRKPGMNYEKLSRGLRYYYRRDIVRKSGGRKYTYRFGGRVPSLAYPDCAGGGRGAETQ
Procedure, shortened: as §1

ELF3 = target: T5, ELF3 (Homo sapiens, UniProt P78545 1-371); conditions: protein: recombinant; tags: N-terminal GST; dsDNA, one strand shown
T5 sequence: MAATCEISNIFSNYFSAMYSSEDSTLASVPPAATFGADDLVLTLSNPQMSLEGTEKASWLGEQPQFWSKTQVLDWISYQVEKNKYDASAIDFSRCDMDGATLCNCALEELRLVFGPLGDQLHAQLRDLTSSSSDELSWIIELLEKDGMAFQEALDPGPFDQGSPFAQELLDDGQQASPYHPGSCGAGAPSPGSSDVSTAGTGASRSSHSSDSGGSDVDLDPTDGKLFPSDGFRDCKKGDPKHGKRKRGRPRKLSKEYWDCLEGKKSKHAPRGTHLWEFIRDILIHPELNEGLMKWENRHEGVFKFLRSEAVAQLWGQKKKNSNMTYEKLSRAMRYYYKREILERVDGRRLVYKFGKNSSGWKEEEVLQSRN
Procedure, shortened: as §1

ETV1 = ETV1 (Homo sapiens, UniProt P50549 1-477); conditions: protein: recombinant; tags: N-terminal GST; dsDNA, one strand shown
Sequence of ETV1 (P50549 whole entry): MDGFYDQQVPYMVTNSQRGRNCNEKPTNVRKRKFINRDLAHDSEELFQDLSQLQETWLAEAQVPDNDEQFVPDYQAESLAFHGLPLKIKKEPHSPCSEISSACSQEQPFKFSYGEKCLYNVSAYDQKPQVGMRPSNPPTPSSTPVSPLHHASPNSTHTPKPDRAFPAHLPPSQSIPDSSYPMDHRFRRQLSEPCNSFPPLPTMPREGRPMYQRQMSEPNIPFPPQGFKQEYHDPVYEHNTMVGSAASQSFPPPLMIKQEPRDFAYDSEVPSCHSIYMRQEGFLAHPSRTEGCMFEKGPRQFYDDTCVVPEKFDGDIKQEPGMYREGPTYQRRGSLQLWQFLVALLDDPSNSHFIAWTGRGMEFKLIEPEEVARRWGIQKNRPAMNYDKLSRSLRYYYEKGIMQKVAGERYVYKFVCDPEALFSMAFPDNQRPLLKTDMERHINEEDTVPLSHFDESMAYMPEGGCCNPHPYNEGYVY
Procedure, shortened: as §1

ERF = target: T6, ERF (Homo sapiens, UniProt P50548 1-548); conditions: protein: recombinant; tags: N-terminal GST; dsDNA, one strand shown
T6 sequence: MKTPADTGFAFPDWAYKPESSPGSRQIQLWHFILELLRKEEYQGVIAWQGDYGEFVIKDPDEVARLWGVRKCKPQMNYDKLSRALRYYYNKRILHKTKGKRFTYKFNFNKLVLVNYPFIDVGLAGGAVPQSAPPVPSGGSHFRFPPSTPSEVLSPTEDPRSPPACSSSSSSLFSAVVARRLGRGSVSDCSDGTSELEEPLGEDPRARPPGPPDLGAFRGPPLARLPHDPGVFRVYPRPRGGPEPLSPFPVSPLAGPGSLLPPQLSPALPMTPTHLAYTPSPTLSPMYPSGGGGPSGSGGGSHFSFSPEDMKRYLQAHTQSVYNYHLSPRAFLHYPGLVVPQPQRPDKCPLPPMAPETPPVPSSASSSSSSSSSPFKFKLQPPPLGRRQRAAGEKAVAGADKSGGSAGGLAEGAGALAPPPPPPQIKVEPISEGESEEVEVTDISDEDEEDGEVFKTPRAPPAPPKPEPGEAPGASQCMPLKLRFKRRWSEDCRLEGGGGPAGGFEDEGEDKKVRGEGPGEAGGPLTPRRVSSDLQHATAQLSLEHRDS
Procedure, shortened: as §1

ETV3L = target: T7, ETV3L (Homo sapiens, UniProt Q6ZN32 1-361); conditions: protein: recombinant; tags: N-terminal GST; dsDNA, one strand shown
T7 sequence: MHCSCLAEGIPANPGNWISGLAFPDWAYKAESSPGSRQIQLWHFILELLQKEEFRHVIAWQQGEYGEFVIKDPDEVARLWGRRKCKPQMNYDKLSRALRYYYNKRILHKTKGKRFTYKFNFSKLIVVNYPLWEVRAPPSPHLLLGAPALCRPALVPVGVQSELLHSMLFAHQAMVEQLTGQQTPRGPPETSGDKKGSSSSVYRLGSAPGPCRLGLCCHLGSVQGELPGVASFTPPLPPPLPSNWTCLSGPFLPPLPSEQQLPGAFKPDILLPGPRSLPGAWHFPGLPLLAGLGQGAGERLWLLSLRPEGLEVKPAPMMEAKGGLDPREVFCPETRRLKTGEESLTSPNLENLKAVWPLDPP
Procedure, shortened: as §1

ETS2 = target: T8, ETS2 (Homo sapiens, UniProt P15036 1-469); conditions: protein: recombinant; tags: N-terminal GST; dsDNA, one strand shown
T8 sequence: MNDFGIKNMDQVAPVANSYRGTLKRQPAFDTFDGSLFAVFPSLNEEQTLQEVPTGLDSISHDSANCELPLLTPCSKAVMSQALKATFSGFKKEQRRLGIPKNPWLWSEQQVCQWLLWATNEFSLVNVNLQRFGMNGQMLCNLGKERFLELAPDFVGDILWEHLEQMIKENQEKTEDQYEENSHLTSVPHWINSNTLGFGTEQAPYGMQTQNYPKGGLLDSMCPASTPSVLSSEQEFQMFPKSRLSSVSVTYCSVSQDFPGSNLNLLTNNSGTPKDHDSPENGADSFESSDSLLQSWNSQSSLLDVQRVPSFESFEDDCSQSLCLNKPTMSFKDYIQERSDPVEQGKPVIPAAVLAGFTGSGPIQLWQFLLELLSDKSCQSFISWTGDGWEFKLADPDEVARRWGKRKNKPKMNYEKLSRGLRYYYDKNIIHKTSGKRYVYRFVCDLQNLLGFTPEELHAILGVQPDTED
Procedure, shortened: as §1

SPDEF = target: T9, SPDEF (Homo sapiens, UniProt O95238 1-335); conditions: protein: recombinant; tags: N-terminal GST; dsDNA, one strand shown
T9 sequence: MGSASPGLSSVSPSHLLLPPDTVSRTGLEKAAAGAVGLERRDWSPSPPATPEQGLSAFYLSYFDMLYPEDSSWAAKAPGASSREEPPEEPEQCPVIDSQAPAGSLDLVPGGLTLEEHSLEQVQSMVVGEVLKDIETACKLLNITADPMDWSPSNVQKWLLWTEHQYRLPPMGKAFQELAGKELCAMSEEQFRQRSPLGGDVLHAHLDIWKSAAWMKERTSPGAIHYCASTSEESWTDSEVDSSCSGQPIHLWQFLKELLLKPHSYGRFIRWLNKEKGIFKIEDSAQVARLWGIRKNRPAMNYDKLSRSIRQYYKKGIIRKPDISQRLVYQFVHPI
Procedure, shortened: as §1

ETV7 = target: T10, ETV7 (Homo sapiens, UniProt Q9Y603 1-341); conditions: protein: recombinant; tags: N-terminal GST; dsDNA, one strand shown
T10 sequence: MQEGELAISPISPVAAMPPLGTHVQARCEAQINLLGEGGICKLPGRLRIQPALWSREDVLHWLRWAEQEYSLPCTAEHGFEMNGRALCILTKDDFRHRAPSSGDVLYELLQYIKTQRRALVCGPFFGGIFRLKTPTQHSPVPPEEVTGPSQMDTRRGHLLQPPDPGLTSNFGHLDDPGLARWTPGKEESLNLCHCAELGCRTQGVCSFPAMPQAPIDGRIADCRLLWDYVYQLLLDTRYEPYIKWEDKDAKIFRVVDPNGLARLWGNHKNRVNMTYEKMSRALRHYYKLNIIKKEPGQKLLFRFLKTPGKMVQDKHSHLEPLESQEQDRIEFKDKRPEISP
Procedure, shortened: as §1

ELF5 = target: T11, ELF5 (Homo sapiens, UniProt Q9UKW6-2 1-255); conditions: protein: recombinant; tags: N-terminal GST; dsDNA, one strand shown
T11 sequence: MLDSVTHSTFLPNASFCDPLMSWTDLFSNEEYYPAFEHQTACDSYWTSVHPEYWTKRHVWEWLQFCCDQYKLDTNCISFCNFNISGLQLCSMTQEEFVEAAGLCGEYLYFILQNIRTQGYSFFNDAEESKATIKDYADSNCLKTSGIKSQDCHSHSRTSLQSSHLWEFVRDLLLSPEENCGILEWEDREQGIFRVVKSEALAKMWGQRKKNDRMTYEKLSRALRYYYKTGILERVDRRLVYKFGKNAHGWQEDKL
Procedure, shortened: as §1

ETV3 = target: T12, ETV3 (Homo sapiens, UniProt P41162-2 1-143); conditions: protein: recombinant; tags: N-terminal GST; dsDNA, one strand shown
T12 sequence: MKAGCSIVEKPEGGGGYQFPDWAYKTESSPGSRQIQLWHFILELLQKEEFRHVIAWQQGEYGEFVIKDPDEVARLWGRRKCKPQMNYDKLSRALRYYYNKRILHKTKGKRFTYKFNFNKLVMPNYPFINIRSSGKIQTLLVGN
Procedure, shortened: as §1

ETV6 = ETV6 (Homo sapiens, UniProt P41212 1-452); conditions: protein: recombinant; tags: N-terminal GST; dsDNA, one strand shown
Sequence of ETV6 (P41212 whole entry): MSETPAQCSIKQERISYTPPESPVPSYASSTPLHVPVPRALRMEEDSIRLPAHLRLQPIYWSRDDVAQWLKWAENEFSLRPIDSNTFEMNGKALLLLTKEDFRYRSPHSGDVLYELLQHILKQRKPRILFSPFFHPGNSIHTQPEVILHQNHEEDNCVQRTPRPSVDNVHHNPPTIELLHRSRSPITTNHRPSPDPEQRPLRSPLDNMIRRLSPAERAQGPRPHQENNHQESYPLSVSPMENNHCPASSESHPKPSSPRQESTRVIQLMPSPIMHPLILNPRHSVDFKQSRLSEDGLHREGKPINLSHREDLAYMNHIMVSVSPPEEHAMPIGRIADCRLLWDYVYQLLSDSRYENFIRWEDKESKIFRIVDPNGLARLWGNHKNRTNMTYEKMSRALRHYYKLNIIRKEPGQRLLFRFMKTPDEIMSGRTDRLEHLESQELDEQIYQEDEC
Procedure, shortened: as §1

## ACATAC
FEV
  binding signal: 1.13 fold enrichment (6-mer frequency, TF over GST control)
ETV5
  binding signal: 1.17 fold enrichment (6-mer frequency, TF over GST control)
HSF1
  binding signal: 1.07 fold enrichment (6-mer frequency, TF over GST control)
SPIC
  binding signal: 1.11 fold enrichment (6-mer frequency, TF over GST control)
ELF4
  binding signal: 1.21 fold enrichment (6-mer frequency, TF over GST control)
ELK4
  binding signal: 1.01 fold enrichment (6-mer frequency, TF over GST control)
ETV2
  binding signal: 1.32 fold enrichment (6-mer frequency, TF over GST control)
ELF3
  binding signal: 1.25 fold enrichment (6-mer frequency, TF over GST control)
ETV1
  binding signal: 1.15 fold enrichment (6-mer frequency, TF over GST control)
ERF
  binding signal: 1.23 fold enrichment (6-mer frequency, TF over GST control)
ETV3L
  binding signal: 1.15 fold enrichment (6-mer frequency, TF over GST control)
ETS2
  binding signal: 1.21 fold enrichment (6-mer frequency, TF over GST control)
SPDEF
  binding signal: 1.2 fold enrichment (6-mer frequency, TF over GST control)
ETV7
  binding signal: 1.12 fold enrichment (6-mer frequency, TF over GST control)
ELF5
  binding signal: 1.14 fold enrichment (6-mer frequency, TF over GST control)
ETV3
  binding signal: 1.18 fold enrichment (6-mer frequency, TF over GST control)
ETV6
  binding signal: 1.17 fold enrichment (6-mer frequency, TF over GST control)

Source: article PMC7862700, “An all-to-all approach to the identification of sequence-specific readers for epigenetic DNA modifications on cytosine”
